Out of some 5,500 compounds screened, about 2,000 (36%) were called active. Another 18% or so got no clear call; they are omitted. Rule as the data show it: active = normalized growth mostly below about 0.91 (no sharp cut-off); inconclusive = no clear call, values can overlap the other calls; inactive = mostly above about 0.92. Some of the results follow.
Assay: chemical genetic growth profiling, strain panel (AID 1159580);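 also: tested at 20 µM; growth read once vehicle control cultures reached saturation at 30 °C; 1 = growth at the plate median or of vehicle wells; lower values mean less growth of the strain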
Conditions: growth OD

Measured: normalized growth

COC(=O)c1c(C)cc(OC)cc1O
inactive: S. cerevisiae deletion strains, locus YJR075W, strain HOC1, hits give low values 0.974 | S. cerevisiae deletion strains, locus YKL009W, strain mrt4, hits give low values 0.964 | S. cerevisiae deletion strains, locus YKL068W, hits give low values 0.995 | S. cerevisiae deletion strains, locus YKL085W, strain MDH1 (second series), hits give low values 0.978 | S. cerevisiae deletion strains, locus YKL085W, strain MDH1, hits give low values 0.978 | S. cerevisiae deletion strains, locus YKL160W, strain elf1, hits give low values 0.971 | S. cerevisiae deletion strains, locus YKL190W, strain CNB1, hits give low values 0.991 | S. cerevisiae deletion strains, locus YKR001C, strain vps1, hits give low values 0.959 | S. cerevisiae deletion strains, locus YKR026C, strain gcn3, hits give low values 0.972 | S. cerevisiae deletion strains, locus YKR091W, strain srl3, hits give low values 0.974 | S. cerevisiae deletion strains, locus YLL001W, strain dnm1, hits give low values 0.973 | S. cerevisiae deletion strains, locus YLL026W, hits give low values 0.981 | S. cerevisiae deletion strains, locus YLL041C, strain sdh2, hits give low values 1 | S. cerevisiae deletion strains, locus YLR027C, strain aat2, hits give low values 0.967 | S. cerevisiae deletion strains, locus YLR039C, strain RIC1, hits give low values 0.995 | S. cerevisiae deletion strains, locus YLR058C, strain SHM2, hits give low values 0.998 | S. cerevisiae deletion strains, locus YLR102C, strain apc9, hits give low values 0.981 | S. cerevisiae deletion strains, locus YLR113W, strain HOG1, hits give low values 1.02 | S. cerevisiae deletion strains, locus YLR221C, strain rsa3, hits give low values 0.959 | S. cerevisiae deletion strains, locus YLR258W, strain gsy2, hits give low values 0.974 | S. cerevisiae deletion strains, locus YLR262C, strain YPT6 (second series), hits give low values 1.02 | S. cerevisiae deletion strains, locus YLR262C, strain YPT6, hits give low values 1.01 | S. cerevisiae deletion strains, locus YLR268W, strain sec22, hits give low values 0.989 | S. cerevisiae deletion strains, locus YLR320W, strain mms22, hits give low values 0.947 | S. cerevisiae deletion strains, locus YLR330W, strain CHS5, hits give low values 0.993 | S. cerevisiae deletion strains, locus YLR342W, strain FKS1 (second series), hits give low values 1 | S. cerevisiae deletion strains, locus YLR342W, strain FKS1, hits give low values 0.989 | S. cerevisiae deletion strains, locus YLR357W, strain rsc2, hits give low values 0.983 | S. cerevisiae deletion strains, locus YLR370C, strain arc18, hits give low values 0.986 | S. cerevisiae deletion strains, locus YLR371W, strain rom2, hits give low values 0.989 | S. cerevisiae deletion strains, locus YLR384C, strain iki3, hits give low values 0.976 | S. cerevisiae deletion strains, locus YLR418C, strain cdc73, hits give low values 0.941 | S. cerevisiae deletion strains, locus YML016C, strain PPZ1, hits give low values 0.982 | S. cerevisiae deletion strains, locus YML032C, strain rad52, hits give low values 0.976 | S. cerevisiae deletion strains, locus YML120C, strain ndi1, hits give low values 0.988 | S. cerevisiae deletion strains, locus YML124C, strain tub3, hits give low values 0.984 | S. cerevisiae deletion strains, locus YMR058W, strain fet3, hits give low values 0.978 | S. cerevisiae deletion strains, locus YMR078C, strain ctf18, hits give low values 0.981 | S. cerevisiae deletion strains, locus YMR125W, strain sto1, hits give low values 0.993 | S. cerevisiae deletion strains, locus YMR129W, hits give low values 0.993 | S. cerevisiae deletion strains, locus YMR205C, strain PFK2, hits give low values 0.95 | S. cerevisiae deletion strains, locus YMR223W, strain ubp8, hits give low values 0.971 | S. cerevisiae deletion strains, locus YMR231W, strain pep5, hits give low values 1 | S. cerevisiae deletion strains, locus YMR263W, strain SAP30, hits give low values 0.982 | S. cerevisiae deletion strains, locus YMR307W, strain GAS1, hits give low values 1.03 | S. cerevisiae deletion strains, locus YNL067W, strain RPL9B, hits give low values 0.994 | S. cerevisiae deletion strains, locus YNL071W, strain lat1, hits give low values 0.98 | S. cerevisiae deletion strains, locus YNL128W, strain TEP1, hits give low values 1.01 | S. cerevisiae deletion strains, locus YNL153C, strain GIM3, hits give low values 0.988 | S. cerevisiae deletion strains, locus YNL183C, strain NPR1, hits give low values 0.979 | S. cerevisiae deletion strains, locus YNL209W, strain ssb2, hits give low values 0.999 | S. cerevisiae deletion strains, locus YNL233W, strain BNI4, hits give low values 0.992 | S. cerevisiae deletion strains, locus YNL248C, strain rpa49, hits give low values 0.982 | S. cerevisiae deletion strains, locus YNL250W, strain rad50, hits give low values 0.979 | S. cerevisiae deletion strains, locus YNL271C, strain bni1, hits give low values 0.978 | S. cerevisiae deletion strains, locus YNL298W, strain CLA4, hits give low values 0.996 | S. cerevisiae deletion strains, locus YNL307C, strain MCK1, hits give low values 0.914 | S. cerevisiae deletion strains, locus YNL322C, strain KRE1 (second series), hits give low values 0.953 | S. cerevisiae deletion strains, locus YNL322C, strain KRE1, hits give low values 0.997 | S. cerevisiae deletion strains, locus YNR049C, strain mso1, hits give low values 0.998 | S. cerevisiae deletion strains, locus YNR052C, strain pop2, hits give low values 1 | S. cerevisiae deletion strains, locus YOL006C, strain TOP1, hits give low values 0.848 | S. cerevisiae deletion strains, locus YOL012C, strain htz1 0.923 | S. cerevisiae deletion strains, locus YOL147C, strain pex11, hits give low values 0.978 | S. cerevisiae deletion strains, locus YOR001W, strain rrp6, hits give low values 0.985 | S. cerevisiae deletion strains, locus YOR061W, strain CKA2, hits give low values 1.01 | S. cerevisiae deletion strains, locus YOR069W, strain VPS5, hits give low values 0.995 | S. cerevisiae deletion strains, locus YOR070C, strain gyp1, hits give low values 0.971 | S. cerevisiae deletion strains, locus YOR080W, strain dia2, hits give low values 0.982 | S. cerevisiae deletion strains, locus YOR083W, strain WHI5, hits give low values 0.96 | S. cerevisiae deletion strains, locus YOR106W, strain vam3, hits give low values 0.978 | S. cerevisiae deletion strains, locus YOR136W, strain idh2, hits give low values 0.995 | S. cerevisiae deletion strains, locus YOR144C, strain elg1, hits give low values 0.99 | S. cerevisiae deletion strains, locus YOR184W, strain ser1, hits give low values 0.922 | S. cerevisiae deletion strains, locus YOR231W, strain MKK1, hits give low values 1.03 | S. cerevisiae deletion strains, locus YOR265W, strain rbl2, hits give low values 0.965 | S. cerevisiae deletion strains, locus YOR270C, strain vph1, hits give low values 0.891 | S. cerevisiae deletion strains, locus YOR290C, strain snf2, hits give low values 0.977 | S. cerevisiae deletion strains, locus YOR316C, strain cot1, hits give low values 0.988 | S. cerevisiae deletion strains, locus YPL051W, strain arl3, hits give low values 0.954 | S. cerevisiae deletion strains, locus YPL055C, strain LGE1, hits give low values 1 | S. cerevisiae deletion strains, locus YPL078C, strain atp4, hits give low values 0.917 | S. cerevisiae deletion strains, locus YPL106C, strain sse1, hits give low values 0.929 | S. cerevisiae deletion strains, locus YPL240C, strain hsp82, hits give low values 0.974 | S. cerevisiae deletion strains, locus YPL241C, strain CIN2, hits give low values 0.994 | S. cerevisiae deletion strains, locus YPL256C, strain CLN2, hits give low values 1.03 | S. cerevisiae deletion strains, locus YPR119W, strain clb2, hits give low values 0.972 | S. cerevisiae deletion strains, locus YPR141C, strain kar3, hits give low values 0.98 | S. cerevisiae deletion strains, locus YPR163C, strain tif3, hits give low values 1 | S. cerevisiae deletion strains, locus YPR167C, strain met16, hits give low values 0.982 | S. cerevisiae deletion strains, strain wtn01, hits give low values 0.964 | S. cerevisiae strains, strain wild type, hits give low values 1
